Gli-Sufu block: blocks Gli-Sufu signaling in a luciferase reporter; Sufu-KO-LIGHT fibroblasts, Gli luciferase reporter luminescence; inhibition, % at 5 µM; 0.74% of 340,000 active; AID 588413;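 active means inhibition above about 55%, limit read from the data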
NR2F2 inh: blocks human COUP-TFII nuclear receptor | P24468 | HEK293T NGFI-A luciferase reporter, luminescence | inhibition, % at 8.6 µM | 0.7% of 370,000 active;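 active means inhibition above a per-plate cutoff, mean inhibition of test wells between control levels plus 3 SD, cut at about 38% in these data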;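 further: cells cotransfected with COUP-TFII expression vector driving the NGFI-A reporter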
FXN GAA850 act: increases GAA850 frataxin promoter reporter activity. HEK293 lucGAA850 FXN promoter luciferase reporter, 24 h; percent of 10 µM SAHA response. activation, % at 6 µM. 0.56% of 360,000 active. AID 540364;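 active means activation above the average of all compounds screened plus 3 SD, cutoff fixed separately per campaign, cut at about 7.5% in these data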
SMARCA2 activ: increases SMARCA2 function in MMTV reporter cells; MG213 cells, MMTV-luciferase reporter, dexamethasone, overnight; activation, % at 9.1 µM; 1% of 370,000 active; AID 652017; in the data active means activation above about 7.8%
GalR3 antag: human GalR3 antagonism | 0.44% of 360,000 active | O60755 | AID 651719 | HEK293 GalR3-CNG cAMP membrane potential fluorescence; galR3 body fused to GalR1 C-terminus | inhibition, % at 3 µM;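 active means inhibition above the screen-wide average plus 3 SD, cut at about 13% in these data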;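 further: forskolin and galanin both at EC90 stimulate the cells; cAMP rise reported by CNG channel membrane potential dye signal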
Target sequence (O60755 1-299 limits assumed): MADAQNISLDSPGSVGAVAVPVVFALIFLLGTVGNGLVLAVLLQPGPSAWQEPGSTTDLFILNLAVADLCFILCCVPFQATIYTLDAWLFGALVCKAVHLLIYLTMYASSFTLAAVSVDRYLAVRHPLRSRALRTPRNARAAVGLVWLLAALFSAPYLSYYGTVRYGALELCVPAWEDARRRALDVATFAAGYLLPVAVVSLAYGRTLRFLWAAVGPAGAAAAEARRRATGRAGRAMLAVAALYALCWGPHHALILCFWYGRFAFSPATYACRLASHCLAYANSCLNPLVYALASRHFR
H9c2 protect: modulators protecting cardiomyocytes from myocardial damage | H9c2 cardiomyocytes, H2O2 injury protection, ATPLite, 2 h | protection from H2O2 cell death, % at 20 µM | 0.63% of 360,000 active | AID 588492;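 active means compounds giving at least 50% protection of heart cells from peroxide-induced death in the single-dose screen, raw or plate-pattern-corrected value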
Numbers stand for hits; . = inactive; / = no result given. Sampled rows, rich in hits. Any-hit rate of the full collection: about 3.4%.

SMILES	Gli-Sufu block	NR2F2 inh	FXN GAA850 act	SMARCA2 activ	GalR3 antag	H9c2 protect
N#Cc1ccc(/C=C2\CC3(OC(=O)c4ccc(F)cc4)CCCN2C3)cc1 (stereo not drawn)	/	.	/	.	/	/
CCCCN1CC[C@H]2C=CC[C@@H](C(=O)Nc3nccs3)[C@H]2C1=O	.	.	.	.	.	.
O=C(N/N=C/c1cc(Cl)ccc1O)c1ccccc1Br	.	.	.	.	.	76.6
Cc1cccc(Cn2cc(COC(=O)NCC(C)C)nn2)c1	/	.	/	.	/	/
O=C1/C(=C\c2ccco2)CCC/C1=C\c1ccco1	.	.	13	16	.	.
Cc1cccc(NC(=O)c2oc3ccc(S(=O)(=O)N4CCOCC4)cc3c2C)c1C	.	.	.	.	.	76
COc1ccc(-n2c(C)c(C(C)=O)c(C(C)=O)c2C)cc1	.	.	.	.	.	.
COc1ccccc1C(CNc1nc(C(F)(F)F)nc2ccccc12)N(C)C (stereo not drawn)	.	.	.	.	.	.
O=C(O)CCSc1nnc(-c2cccnc2)n1-c1ccccc1	.	/	.	/	/	.
C#CCNC(=O)C[C@H]1C[C@@]2(C(=O)OC)C(=C[C@H](C3CCCC3)O[C@@H]2C)N(CCC2=CCCCC2)C1=O	/	.	/	.	/	/
Cc1nc(SCC(=O)N2CCN(c3ccccc3)CC2)c2oc3ccccc3c2n1	.	.	.	.	.	74.5
COc1c(O)cc2c(c1O)[C@@H]1O[C@H](CO)[C@@H](O)[C@H](O)C1OC2=O (stereo partly drawn)	.	.	.	.	12.8	.
Cc1ccc(S(=O)(=O)Nc2cccc3cccnc23)cc1	63.4	.	.	.	.	.
CCCC(=O)Nc1nc2ccc(NC(=O)c3ccc(Br)o3)cc2s1	.	.	.	.	.	72.6
COc1ccc(/C=C(\C#N)C(=O)OCC(=O)Nc2ccc(-c3nc4ccc(C)cc4s3)cc2)cc1	.	.	.	7.8	.	.
Cc1nc2scc(C)n2c(=O)c1S(=O)(=O)Nc1ccc(N2CCOCC2)c(Cl)c1	71	.	.	.	.	.
O=C(NCc1ccco1)C1CCCN(S(=O)(=O)c2ccc(F)cc2)C1 (stereo not drawn)	/	.	/	.	/	/
O=C(N/N=C/c1cn(-c2ccccc2)nc1-c1cccs1)c1ccc(Cl)cc1	.	.	.	.	.	.
COC(=O)Oc1ccc(/C=N/NC(=O)CN(c2ccccc2Br)S(C)(=O)=O)cc1OC	.	.	.	.	.	.
COc1cccc(-c2nn(-c3ccccc3)cc2C(=O)Nc2nccs2)c1	.	.	.	.	.	63
O=S(=O)(c1cc(Cl)cc(Cl)c1O)N1CCC2(CC1)OCCO2	.	.	.	.	.	.
CC(C)[C@H](CO)N(Cc1cccc(F)c1)c1nc(Nc2cccc(Cl)c2)c2ncn(C(C)C)c2n1	.	.	.	.	.	.
COc1nc(N/N=C/c2cc3c(cc2Br)OCO3)nc(N2CCOCC2)n1	.	.	.	.	.	53.8
O=C(CSc1nnc(CCCN2C(=O)c3cccc4cccc(c34)C2=O)n1-c1ccccc1)N1CCCCC1	.	.	.	8.1	.	.
CCn1cc(Br)c(C(=O)Nc2ccc(F)cc2F)n1	.	.	.	.	.	.
SMILES	Gli-Sufu block	NR2F2 inh	FXN GAA850 act	SMARCA2 activ	GalR3 antag	H9c2 protect
O=[N+]([O-])c1ccc(/C=C/c2ccncc2)cc1	.	.	.	7.9	.	.
Cc1ccc(OCC(=O)O/N=C(\N)c2ccccn2)cc1	.	.	.	.	.	.
COC(=O)[C@]12C[C@H](CC(=O)NCc3ccccc3)C(=O)N(Cc3ccco3)C1=C[C@H](COCc1ccccc1)O[C@@H]2C	/	.	/	.	/	/
CC(=O)Nc1cccc(NC(=O)c2cc(-c3cccnc3)nc3ccc(Br)cc23)c1	.	.	.	.	.	80.4
COc1ccc(-c2cc(=O)c3cc(O)ccc3o2)cc1	.	.	.	.	.	.
CCn1c(NC(=O)/C=C/c2ccc(F)cc2)nc2ccccc21	.	.	.	.	.	74.5
CCOC(=O)/C(=C\c1ccc(OC(F)F)cc1)C1=Nn2c(nnc2-c2ccc(Cl)cc2)SC1	56	/	8.2	/	/	.
Fc1ccc(N/N=C/c2ccncc2)c(F)c1	.	.	.	.	.	.
CC1CCC(C(C)C)C(OC(=O)Cn2c(-c3ccc(Cl)cc3)[n+](C)c3ccccc32)C1 (stereo not drawn)	72	.	.	.	.	.
Cc1ccc(NS(=O)(=O)c2cccc(C(=O)NCC(c3ccc(F)cc3)N3CCOCC3)c2)cc1 (stereo not drawn)	.	.	.	.	.	.
CN1CCN(/N=C/c2nc(-c3ccc(Cl)cc3)n3ccccc23)CC1	.	.	.	.	.	.
COc1ccccc1C(CNC(=O)c1cccc(S(=O)(=O)Nc2ccc(C)cc2)c1)N(C)C (stereo not drawn)	.	.	.	.	.	.
CCOC(=O)N1CCN(Cc2cc(Cl)c3cccnc3c2O)CC1	73.2	.	/	.	.	/
Cc1onc(-c2ccccc2Cl)c1C(=O)NC(=S)NCCc1ccccc1	.	.	.	8.6	.	.
CCCCCCCCCCOC(=O)Cn1c(COc2ccccc2)[n+](C)c2ccccc21	62	.	.	.	.	.
COC(=O)CCC/C=C1/SCC(NC(=O)c2ccccc2)C1=O (stereo not drawn)	.	.	.	.	12.9	.
Cc1cc(C)cc(N2CCCn3c2nc2c3c(=O)n(CC(=O)OCc3ccccc3)c(=O)n2C)c1	.	/	.	/	/	.
COc1cc(CCc2ccccc2)c(C(=O)O)c(O)c1C/C=C(/C)CCC=C(C)C	.	.	.	.	.	.
O=C(/C=C/c1ccc(Cl)c([N+](=O)[O-])c1)Nc1cccnc1	.	.	.	.	.	50
CCOc1ccc(C(C(=O)NC2CCCC2)N(C(=O)c2snc(C(N)=O)c2N)c2cccc(O)c2)cc1 (stereo not drawn)	.	.	.	.	.	81.4
CC1CC(C)CN(C(=O)c2nn(C)c3c2CSc2ccccc2-3)C1 (stereo not drawn)	.	.	.	.	/	.
Cc1ccc(S(=O)(=O)/N=C2\C=C(Nc3ccc(O)cc3)C(=O)c3ccccc32)cc1	94	/	.	/	/	.
CC(C)c1ccc(/C=C2\SC(=O)N(CC(=O)NCCCn3ccnc3)C2=O)cc1	.	.	.	.	.	.
O=C(Nc1ccc(F)cc1)OCCN1C(=O)CCC12CCC(c1ccc(Cl)cc1)CC2 (stereo not drawn)	/	.	/	.	/	/
COc1ccc(OC)c(Nc2nc(N)c([N+](=O)[O-])c(N3CCOCC3)n2)c1	.	.	.	.	.	52.5
COC(=O)c1ccc2c(=O)[nH]c(COC(=O)c3[nH]c(C)c(C(C)=O)c3C)nc2c1	.	.	.	.	.	72
O=C(Nc1ccc(Cl)cn1)C1CCCN1S(=O)(=O)c1ccccc1 (stereo not drawn)	.	.	.	.	.	.

Screens as filed in PubChem BioAssay.
